Laboratory results from PubChem BioAssay AID1159580 (chemical genetic matrix, 2015).
Among all 5,500 compounds or so, about 2,000 (36%) were called active. Roughly 18% stayed inconclusive and do not appear here. Rule as the data show it: active = normalized growth mostly below about 0.91 (no sharp cut-off); inconclusive = no clear call, values can overlap the other calls; inactive = mostly above about 0.92. This is one part of the list.

Assay: chemical genetic growth profiling, strain panel (AID 1159580);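 also: tested at 20 µM; growth read once vehicle control cultures reached saturation at 30 °C; 1 = growth at the plate median or of vehicle wells; lower values mean less growth of the strain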
Conditions: growth OD

Measured: normalized growth

O=C(O)c1cc(O)c(O)c(O)c1
active: S. cerevisiae deletion strains, locus YLR039C, strain RIC1, active compounds read low 1.34 [resistant]
inactive: S. cerevisiae deletion strains, locus YJR066W, strain TOR1, active compounds read low 0.929 | S. cerevisiae deletion strains, locus YKL009W, strain mrt4, active compounds read low 1.03 | S. cerevisiae deletion strains, locus YKL068W, active compounds read low 1 | S. cerevisiae deletion strains, locus YKL085W, strain MDH1 (second series), active compounds read low 1.03 | S. cerevisiae deletion strains, locus YKL085W, strain MDH1, active compounds read low 1.03 | S. cerevisiae deletion strains, locus YKL160W, strain elf1, active compounds read low 1.05 | S. cerevisiae deletion strains, locus YKR001C, strain vps1, active compounds read low 1.07 | S. cerevisiae deletion strains, locus YKR026C, strain gcn3, active compounds read low 1.02 | S. cerevisiae deletion strains, locus YKR091W, strain srl3, active compounds read low 1.01 | S. cerevisiae deletion strains, locus YLL001W, strain dnm1, active compounds read low 0.997 | S. cerevisiae deletion strains, locus YLL026W, active compounds read low 1 | S. cerevisiae deletion strains, locus YLL041C, strain sdh2, active compounds read low 1.04 | S. cerevisiae deletion strains, locus YLR027C, strain aat2, active compounds read low 1.04 | S. cerevisiae deletion strains, locus YLR058C, strain SHM2, active compounds read low 1.06 | S. cerevisiae deletion strains, locus YLR102C, strain apc9, active compounds read low 1.02 | S. cerevisiae deletion strains, locus YLR113W, strain HOG1, active compounds read low 0.985 | S. cerevisiae deletion strains, locus YLR221C, strain rsa3, active compounds read low 0.981 | S. cerevisiae deletion strains, locus YLR258W, strain gsy2, active compounds read low 1.05 | S. cerevisiae deletion strains, locus YLR262C, strain YPT6 (second series), active compounds read low 1.03 | S. cerevisiae deletion strains, locus YLR262C, strain YPT6, active compounds read low 1.26 | S. cerevisiae deletion strains, locus YLR268W, strain sec22, active compounds read low 1.04 | S. cerevisiae deletion strains, locus YLR320W, strain mms22, active compounds read low 1.02 | S. cerevisiae deletion strains, locus YLR330W, strain CHS5, active compounds read low 1.03 | S. cerevisiae deletion strains, locus YLR342W, strain FKS1 (second series), active compounds read low 1.05 | S. cerevisiae deletion strains, locus YLR342W, strain FKS1, active compounds read low 1.03 | S. cerevisiae deletion strains, locus YLR357W, strain rsc2, active compounds read low 1.06 | S. cerevisiae deletion strains, locus YLR370C, strain arc18, active compounds read low 1.02 | S. cerevisiae deletion strains, locus YLR371W, strain rom2, active compounds read low 1.05 | S. cerevisiae deletion strains, locus YLR384C, strain iki3, active compounds read low 1.02 | S. cerevisiae deletion strains, locus YLR418C, strain cdc73, active compounds read low 1.11 | S. cerevisiae deletion strains, locus YML016C, strain PPZ1, active compounds read low 1.03 | S. cerevisiae deletion strains, locus YML032C, strain rad52, active compounds read low 1.03 | S. cerevisiae deletion strains, locus YML120C, strain ndi1, active compounds read low 1.01 | S. cerevisiae deletion strains, locus YML124C, strain tub3, active compounds read low 1.02 | S. cerevisiae deletion strains, locus YMR058W, strain fet3, active compounds read low 1.01 | S. cerevisiae deletion strains, locus YMR078C, strain ctf18, active compounds read low 1.03 | S. cerevisiae deletion strains, locus YMR125W, strain sto1, active compounds read low 1.03 | S. cerevisiae deletion strains, locus YMR129W, active compounds read low 1.03 | S. cerevisiae deletion strains, locus YMR205C, strain PFK2, active compounds read low 1.06 | S. cerevisiae deletion strains, locus YMR223W, strain ubp8, active compounds read low 1.02 | S. cerevisiae deletion strains, locus YMR231W, strain pep5, active compounds read low 1.01 | S. cerevisiae deletion strains, locus YMR307W, strain GAS1, active compounds read low 1.24 | S. cerevisiae deletion strains, locus YNL067W, strain RPL9B, active compounds read low 1.02 | S. cerevisiae deletion strains, locus YNL071W, strain lat1, active compounds read low 1.06 | S. cerevisiae deletion strains, locus YNL183C, strain NPR1, active compounds read low 0.933 | S. cerevisiae deletion strains, locus YNL209W, strain ssb2, active compounds read low 1.01 | S. cerevisiae deletion strains, locus YNL233W, strain BNI4, active compounds read low 1.08 | S. cerevisiae deletion strains, locus YNL248C, strain rpa49, active compounds read low 1.08 | S. cerevisiae deletion strains, locus YNL250W, strain rad50, active compounds read low 1.05 | S. cerevisiae deletion strains, locus YNL271C, strain bni1, active compounds read low 1.01 | S. cerevisiae deletion strains, locus YNL298W, strain CLA4, active compounds read low 1.01 | S. cerevisiae deletion strains, locus YNL307C, strain MCK1, active compounds read low 1.03 | S. cerevisiae deletion strains, locus YNL322C, strain KRE1 (second series), active compounds read low 1.03 | S. cerevisiae deletion strains, locus YNR049C, strain mso1, active compounds read low 1.01 | S. cerevisiae deletion strains, locus YNR052C, strain pop2, active compounds read low 1.01 | S. cerevisiae deletion strains, locus YOL006C, strain TOP1, active compounds read low 1.36 | S. cerevisiae deletion strains, locus YOL012C, strain htz1 0.913 | S. cerevisiae deletion strains, locus YOL147C, strain pex11, active compounds read low 1.02 | S. cerevisiae deletion strains, locus YOR001W, strain rrp6, active compounds read low 0.981 | S. cerevisiae deletion strains, locus YOR061W, strain CKA2, active compounds read low 1.04 | S. cerevisiae deletion strains, locus YOR069W, strain VPS5, active compounds read low 1.03 | S. cerevisiae deletion strains, locus YOR070C, strain gyp1, active compounds read low 1.02 | S. cerevisiae deletion strains, locus YOR080W, strain dia2, active compounds read low 1.01 | S. cerevisiae deletion strains, locus YOR083W, strain WHI5, active compounds read low 0.995 | S. cerevisiae deletion strains, locus YOR106W, strain vam3, active compounds read low 1.05 | S. cerevisiae deletion strains, locus YOR136W, strain idh2, active compounds read low 1.02 | S. cerevisiae deletion strains, locus YOR144C, strain elg1, active compounds read low 1.01 | S. cerevisiae deletion strains, locus YOR184W, strain ser1, active compounds read low 1.05 | S. cerevisiae deletion strains, locus YOR231W, strain MKK1, active compounds read low 0.971 | S. cerevisiae deletion strains, locus YOR265W, strain rbl2, active compounds read low 1 | S. cerevisiae deletion strains, locus YOR270C, strain vph1, active compounds read low 1.17 | S. cerevisiae deletion strains, locus YOR290C, strain snf2, active compounds read low 1.05 | S. cerevisiae deletion strains, locus YOR316C, strain cot1, active compounds read low 1.02 | S. cerevisiae deletion strains, locus YPL051W, strain arl3, active compounds read low 1.04 | S. cerevisiae deletion strains, locus YPL055C, strain LGE1, active compounds read low 1.1 | S. cerevisiae deletion strains, locus YPL078C, strain atp4, active compounds read low 1.05 | S. cerevisiae deletion strains, locus YPL106C, strain sse1, active compounds read low 1.06 | S. cerevisiae deletion strains, locus YPL240C, strain hsp82, active compounds read low 1.01 | S. cerevisiae deletion strains, locus YPL256C, strain CLN2, active compounds read low 0.968 | S. cerevisiae deletion strains, locus YPR119W, strain clb2, active compounds read low 1.05 | S. cerevisiae deletion strains, locus YPR141C, strain kar3, active compounds read low 1.02 | S. cerevisiae deletion strains, locus YPR163C, strain tif3, active compounds read low 1.03 | S. cerevisiae deletion strains, locus YPR167C, strain met16, active compounds read low 1.05 | S. cerevisiae deletion strains, strain wtn01, active compounds read low 1.03 | S. cerevisiae strains, strain wild type, active compounds read low 1.07
